Measured values reported in PubChem BioAssay (NCATS).
Inconclusive results are not listed. Calls of active or inactive are those of the source. The call rests on the fitted dose curve.

assay: A High-Content qHTS Against Drug Library for the Identification of Small Molecules that Inhibit DYT1 Early Onset Primary Dystonia-Associated Cell Pathology (AID 1645839); conditions: HEK293 Flp-In EGFP-delE TorsinA, punctate imaging, 48 h; series mostly up to 46.1 µM
Text: Nicole Calakos M.D., Ph.D.
Duke University School of Medicine, Durham, NC
In DYT1 dystonia due to delGAG in the TOR1A gene, there is a robust and widely replicated finding of TorsinA protein mislocalization caused when the mutant protein is in excess of the wildtype protein (1-7). Stable HEK293 cell lines were created that replicate this phenomenon. Inducible expression of an EGFP-hu delE TorsinA encoding cDNA causes pronounced punctate cellular distribution. […] This phenotypic difference in EGFP-huTorsinA fusion protein distribution serves as an indicator of cell pathology. […] RNAi screen results with the assay were validated in DYT1 patient cell phenotypes, intersected with a known dystonia gene, and led to discovery of new human genetic dystonia associations.
The bioassay described herein is a high-content image screen with two readouts. The "%pathology" readout is the primary qHTS data channel, while the "cellcount" is the counterscreen qHTS channel. Desired active compounds are those that show inhibition in %pathology channel but no activity or minimal toxicity in cellcount readout.
1. Kustedjo, K., Bracey, M.H., and Cravatt, B.F. (2000). […] J. Biol. Chem. 275, 27933 - 27939.
2. Bragg, D.C., Kaufman, C.A., Kock, N., and Breakefield, X.O. (2004). Inhibition of N-linked glycosylation prevents inclusion formation by the dystonia-related mutant form of torsinA. Mol. Cell. Neurosci. 27, 417 - 426.
3. Gonzalez-Alegre, P., and Paulson, H.L. (2004). Aberrant Cellular Behavior of Mutant TorsinA Implicates Nuclear Envelope Dysfunction in DYT1 Dystonia. J. Neurosci. 24, 2593 - 2601.
4. Goodchild, R.E., and Dauer, W.T. (2004). Mislocalization to the nuclear envelope: an effect of the dystonia-causing torsinA mutation. Proc. Natl. Acad. Sci. U. S. A. 101, 847 - 852.
5. Kock, N., Allchorne, A.J., Sena-Esteves, M., Woolf, C.J., and Breakefield, X.O. (2006). RNAi blocks DYT1 mutant torsinA inclusions in neurons. Neurosci. Lett. 395, 201 - 205.
6. Hewett, J.W., Nery, F.C., Niland, B., Ge, P., Tan, P., Hadwiger, P., Tannous, B.A., Sah, D.W.Y., and Breakefield, X.O. (2008). siRNA knock-down of mutant torsinA restores processing through secretory pathway in DYT1 dystonia cells. Hum. Mol. Genet. 17, 1436 - 1445.
7. Calakos, N., Patel, V.D., Gottron, M., Wang, G., Tran-Viet, K.N., Brewington, D., Beyer, J.L., Steffens, D.C., Krishnan, R.R., and Zuchner, S. (2010). Functional evidence implicating a novel TOR1A mutation in idiopathic, late-onset focal dystonia. J. Med. Genet. 47, 646 - 650.
8. Rittiner* JE, Caffall* ZF, Hernandez-Martinez R, Sanderson SM, Pearson JL, Tsukayama KK, Liu AY, Xiao C, Tracy S, Shipman MK, Hickey P, Johnson J, Scott B, Stacy M, Saunders-Pullman R, Bressman S, Simonyan K, Sharma N, Ozelius LJ, Cirulli ET, Calakos N. Functional Genomic Analyses of Mendelian and Sporadic Disease Identify Impaired eIF2alpha Signaling as a Generalizable Mechanism for Dystonia. Neuron. 2016 Dec 21;92(6):1238-1251. doi: 10.1016/j.neuron.2016.11.012. Epub 2016 Dec 8. PMID: 27939583; PMCID: PMC5320521.
High-content, High-throughput Drug Screening Assay
The TorsinA mislocalization assay was modified from the previously published assay to accommodate compound testing in 1536 well format.1 Briefly, Flp-In T-REx 293 cells from Invitrogen in which a single copy of a cDNA is recombined into a specific genomic locus was used to create tetracycline-inducible expression of cDNA encoding either EGFP-hTOR1A (WT) or EGFP-delE hTOR1A (DYT1). WT and DYT1 cells were diluted to a concentration of 2 x 10^5 cells/mL in reduced serum media (DMEM High Glucose containing 1% tetracycline-tested FBS, 2 mM L-Glutamine, and 1% Penicillin/Streptomycin). 4 µl of WT cells and 4 µl of DTY1 cells were added to column 1 and columns 2-48, respectively, of a poly-D-lysine-coated, low base, black, clear bottom 1536 well plate (Corning, Corning, NY) using the BioRAPTR FRD Microfluidic Workstation (Beckman Coulter, Indianapolis, IN). The final cell number was 800 cells/well. […]

| SMILES | outcome |
| --- | --- |
| CC(Cc1ccccc1)N(C)Cc1ccco1 (stereo not given) | inactive |
| COP(=S)(OC)SCN1C(=O)c2ccccc2C1=O | inactive |
| CN1C(=O)COc2c(C(=O)NC3CN4CCC3CC4)cc(Cl)cc21 (stereo not given) | inactive |
| CC(C)NC(C)C | inactive |
| C=C(C)[C@H]1CN[C@H](C(=O)O)[C@H]1CC(=O)O | inactive |
| CNC(C)(C)Cc1ccccc1 | inactive |
| O=C1OC(c2ccc(O)c(S(=O)(=O)O)c2)(c2ccc(O)c(S(=O)(=O)O)c2)c2c(Br)c(Br)c(Br)c(Br)c21 | inactive |
| C[C@]12CCC(=O)C=C1CC[C@@H]1[C@@H]2CC[C@@]2(C)[C@H]1CC[C@]2(C)O | inactive |
| CN(C)CCc1c[nH]c2cccc(OP(=O)(O)O)c12 | inactive |
| O=C(CCCN1CCC2(CC1)C(=O)NCN2c1ccccc1)c1ccc(F)cc1 | inactive |
| CC(C(=O)c1ccccc1)N(C)C (stereo not given) | inactive |
| CCCCCCCCCC(=O)O[C@H]1CC[C@H]2[C@@H]3CCC4=CC(=O)CC[C@@H]4[C@H]3CC[C@]12C | inactive |
| COC(=O)[C@@H](N)CCCN/C(N)=N/[N+](=O)[O-] | inactive |
| COc1cc(CCN)cc(OC)c1OC | inactive |
| ClCCN1CCCC1 | inactive |
| CCc1cc2c(s1)-n1c(C)nnc1CN=C2c1ccccc1Cl | inactive |
| CCOC(=O)CC(SP(=S)(OC)OC)C(=O)OCC (stereo not given) | inactive |
| CCC1(c2ccccc2)C(=O)N(COC)C(=O)N(COC)C1=O | inactive |
| CCC1(CC)C(=O)C=CNC1=O | inactive |
| CCN[C@@H](C)Cc1ccccc1 | inactive |

| SMILES | outcome |
| --- | --- |
| COc1c2c(cc3c1OCO3)CCN(C)C2 | inactive |
| NC1=NC(=O)C(c2ccccc2)O1 (stereo not given) | inactive |
| CCN(CCO)CCn1c(Cc2ccccc2)nc2c1c(=O)n(C)c(=O)n2C | inactive |
| CC(=O)OCC1=C(C(=O)O)N2C(=O)[C@@H](N)[C@H]2SC1 | inactive |
| O=c1oc2ccccc2c(O)c1Cc1c(O)c2ccccc2oc1=O | inactive |
| O=C(N/N=C/c1ccc([N+](=O)[O-])o1)c1cc([N+](=O)[O-])cc([N+](=O)[O-])c1O | inactive |
| CCCOC(=O)c1cncn1C(C)c1ccccc1 (stereo not given) | inactive |
| CN1C(=O)NC(=O)C(C)(C2=CCCCC2)C1=O (stereo not given) | inactive |
| O=C(O)CCCc1ccc(N(CCCl)CCCl)cc1 | inactive |
| C#CC(O)(C=CCl)CC (stereo not given) | inactive |
| c1ccc(CN2CCNCC2)cc1 | inactive |
| Cc1ncsc1CCCl | inactive |
| O=c1[nH]c2ccccc2n1C1CCNCC1 | inactive |
| CN1CC[C@]23c4c5ccc(O)c4O[C@H]2[C@@H](O)C=C[C@H]3[C@H]1C5 | inactive |
| COC(=O)C(Cl)C(=O)OC | inactive |
| O=[N+]([O-])O[C@H]1CO[C@H]2[C@@H]1OC[C@H]2O[N+](=O)[O-] | inactive |
| CN1C(=O)CCS(=O)(=O)C1c1ccc(Cl)cc1 (stereo not given) | inactive |
| C=CCC1([C@H](C)CCC)C(=O)NC(=O)NC1=O | inactive |
| C[C@@H](N)[C@@H](O)c1ccccc1 | inactive |
| O=c1[nH]oc2c1CCNC2 | inactive |
